Calls of active or inactive are those of the source. The calls were made as follows: active = hit-call score of the fitted dose curve at least 0.9, where 1 is the maximum; inactive = score below 0.9.
Experiments:
[1] = biological target: Bile acid receptor (Homo sapiens) (UniProt Q96RI1); assay: ATG_IR1_CIS: Attagene CIS-FACTORIAL HepG2 Assay for human Nuclear Receptor Subfamily 1 Group H Member 4 (NR1H4), IR1 submotif (AID 2282946); conditions: IR1 reporter transcription, actives raise or lower the signal
Summary of the method: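 Readout: reporter transcript levels by RT-PCR with fluorescent capillary electrophoresis, from HepG2 cells transiently transfected with multiplexed cis-regulated reporters and dosed 24 h. Gain- or loss-of-signal fitted versus DMSO negative control.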

[2] = ATG_ISRE_CIS: Attagene CIS-FACTORIAL HepG2 Assay for human Interferon Regulatory Factor 1 (IRF1) binding to an Interferon-Stimulated Response Element (ISRE) (AID 2282948); conditions: HepG2 ISRE cis-reporter (Attagene), mRNA transcription readout; actives raise or lower the signal
Summary of the method: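 Signal reflects induction or loss of ISRE-linked reporter mRNA in transiently transfected HepG2 cells after a 24 h treatment, detected by fluorescent RT-PCR fragments on capillary electrophoresis and normalised to DMSO.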

[3] = ATG_M_32_CIS: Attagene CIS-FACTORIAL HepG2 Assay for M32 Transcription Factor (Internal Marker) (AID 2282949); conditions: HepG2 Attagene cis-factorial M32 reporter, mRNA; actives raise or lower the signal;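 also: background control marker of the multiplexed CIS panel rather than a real target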
Summary of the method: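 HepG2 transfectants (cis-regulated reporter transcription units) dosed 24 h. Reporter mRNA by RT-PCR plus CE, analysed as gain or loss relative to DMSO.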

[4] = ATG_M_06_CIS: Attagene CIS-FACTORIAL HepG2 Assay for M06 Transcription Factor (Internal Marker) (AID 2282950); conditions: HepG2 Attagene CIS-FACTORIAL M06 internal marker reporter; actives raise or lower the signal
Summary of the method: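 Steps: transfect HepG2 with multiplexed cis-element reporter constructs; dose chemical 24 h; extract RNA with DNase treatment; reverse-transcribe, PCR-amplify, 6-FAM label, HpaI digest; separate fragments by capillary electrophoresis. Activity fitted both directions versus DMSO.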

[5] = biological target: Hepatocyte nuclear factor 6 (Homo sapiens) (UniProt Q9UBC0); assay: ATG_HNF6_CIS: Attagene CIS-FACTORIAL HepG2 Assay for human Hepatocyte Nuclear Factor 6 (HNF6) (AID 2282952); conditions: HepG2 Attagene cis-factorial HNF6 reporter transcription; actives raise or lower the signal
Summary of the method: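 Activity values derive from bidirectional fitting against DMSO of reporter mRNA levels, measured by capillary electrophoresis of labelled RT-PCR products from HepG2 cells exposed 24 h.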

[6] = biological target: Heat shock factor protein 1 (Homo sapiens) (UniProt Q00613); assay: ATG_HSE_CIS: Attagene CIS-FACTORIAL HepG2 Assay for human Heat Shock Transcription Factor 1 (HSE) (AID 2282953); conditions: HepG2 HSE cis-reporter, Attagene RNA transcription; actives raise or lower the signal
Summary of the method: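 Cells were transfected with cis-element-driven reporter constructs, dosed for 24 h, then total RNA was reverse-transcribed and reporter cDNA amplified, FAM-labelled and digested with HpaI. Fragments were resolved by capillary electrophoresis; gain or loss was fitted against DMSO.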

[7] = ATG_MRE_CIS: Attagene CIS-FACTORIAL HepG2 Assay for human Metal Responsive Element (MRE) (AID 2282954); conditions: HepG2 MRE cis-reporter transcription, Attagene multiplex; actives raise or lower the signal
Summary of the method: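 Cells were transfected with cis-promoter reporter transcription units, then dosed for 24 h. RNA was reverse-transcribed, amplified, fluorescently labelled and resolved by capillary electrophoresis, and activity was fitted in both directions relative to DMSO.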

[8] = ATG_PBREM_CIS: Attagene CIS-FACTORIAL HepG2 Assay for human Phenobarbital-responsive Enhancer Module (PBREM) (AID 2282955); conditions: HepG2 PBREM cis-reporter, Attagene multiplexed transcription; actives raise or lower the signal
Summary of the method: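 Multiplexed cis-reporter readout in human hepatoma HepG2 cells; PBREM-regulated transcript quantified after 24 h exposure by fluorescent RT-PCR fragment analysis. Signal changes up or down fitted relative to DMSO.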

[9] = biological target: Paired box protein Pax-6 (Homo sapiens) (UniProt P26367); assay: ATG_Pax6_CIS: Attagene CIS-FACTORIAL HepG2 Assay for human Paired Box 6 (PAX6) (AID 2282956); conditions: HepG2 CIS-FACTORIAL PAX6 reporter transcription, RNA readout; actives raise or lower the signal
Summary of the method: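 Values derive from bidirectional curve fitting of reporter mRNA signal relative to DMSO. HepG2 cells bearing transfected cis-regulated MRTUs were exposed for 24 h; transcripts were read by RT-PCR and capillary electrophoresis.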

[10] = ATG_PXRE_CIS: Attagene CIS-FACTORIAL HepG2 Assay for human Pregnane X Receptor Element (PXRE) (AID 2282957); conditions: HepG2 Attagene CIS-FACTORIAL PXRE reporter, mRNA; actives raise or lower the signal
Summary of the method: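 Fluorescent capillary electrophoresis of amplified reporter cDNA gave the signal, collected 24 h after dosing HepG2 cells that held transfected cis-element reporter constructs.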

[11] = ATG_PPRE_CIS: Attagene CIS-FACTORIAL HepG2 Assay for human Peroxisome Proliferator-activated Response Element (PPRE) (AID 2282958); conditions: HepG2 PPRE cis-element reporter, Attagene transcription factor profiling; actives raise or lower the signal
Summary of the method: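 DMSO served as negative control and baseline for bidirectional curve fitting. Signal came from PPRE-regulated reporter mRNA in HepG2 cells, measured 24 h post-dosing by RT-PCR, 6-FAM primer extension and capillary electrophoresis.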

[12] = ATG_RORE_CIS: Attagene CIS-FACTORIAL HepG2 Assay for human RAR-related Orphan Receptor Element (RORE) (AID 2282959); conditions: HepG2 Attagene cis-factorial RORE reporter, mRNA; actives raise or lower the signal
Summary of the method: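 Transfect HepG2 with MRTUs; treat 24 h; extract RNA; RT with oligo(dT); PCR with reporter-specific primers; 6-FAM primer extension; HpaI digest 2 h at 37 C; capillary electrophoresis. Fit vs DMSO, bidirectional.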

[13] = ATG_Sox_CIS: Attagene CIS-FACTORIAL HepG2 Assay for human SRY-box transcription factor (SOX) (AID 2282960); conditions: HepG2 Attagene cis-factorial SOX reporter, mRNA; actives raise or lower the signal
Summary of the method: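 Fluorescence-labelled cDNA fragments from reporter transcripts, sized by CE, give the signal. Cells: HepG2, transiently transfected with cis-regulated reporter units. Exposure 24 h; DMSO negative control; bidirectional curve fitting.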

[14] = biological target: Transcription factor Sp1 (Homo sapiens) (UniProt P08047); assay: ATG_Sp1_CIS: Attagene CIS-FACTORIAL HepG2 Assay for human Specificity Protein 1 (Sp1) (AID 2282961); conditions: HepG2 Sp1 cis-reporter transcription, actives raise or lower the signal
Summary of the method: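 Chemicals are dosed onto HepG2 cells transfected with multiple cis-promoter reporter constructs, and after 24 h reporter RNA is reverse-transcribed, PCR-amplified and resolved by capillary electrophoresis for fluorescence quantitation; activity is scored up or down against DMSO.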

[15] = ATG_SREBP_CIS: Attagene CIS-FACTORIAL HepG2 Assay for human Sterol Regulatory Element Binding (SREBP) (AID 2282962); conditions: HepG2 Attagene cis-factorial SREBP reporter, mRNA; actives raise or lower the signal
Summary of the method: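 Values derive from bidirectional curve fitting with DMSO as baseline. The underlying measurement is reporter mRNA from cis-element-regulated units in transiently transfected HepG2, quantified by RT-PCR and capillary electrophoresis after 24 h exposure.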

[16] = biological target: Signal transducer and activator of transcription 3 (Homo sapiens) (UniProt P40763); assay: ATG_STAT3_CIS: Attagene CIS-FACTORIAL HepG2 Assay for human Signal Transducer and Activator of Transcription 3 (STAT3) (AID 2282963); conditions: HepG2, Attagene cis-factorial STAT3 reporter transcription; actives raise or lower the signal
Summary of the method: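 HepG2, MRTU-transfected, 24 h dosing. RNA → RT → PCR → FAM label → HpaI → CE. Bidirectional fit vs DMSO.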

[17] = ATG_TA_CIS: Attagene CIS-FACTORIAL HepG2 Assay for human TA Basal Promoter (AID 2282964); conditions: HepG2 Attagene CIS-factorial TA basal promoter reporter; actives raise or lower the signal
Summary of the method: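 Steps: transfect HepG2 with MRTUs; dose 24 h; isolate RNA, DNase-treat, reverse-transcribe; PCR and FAM-label reporter cDNA; digest with HpaI 2h at 37 C; run capillary electrophoresis. Activity fitted both directions against DMSO.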

[18] = ATG_TCF_b_cat_CIS: Attagene CIS-FACTORIAL HepG2 Assay for human T-Cell-Factor with beta-catenin (TCF/b-cat) (AID 2282965); conditions: HepG2 TCF/beta-catenin cis-reporter transcription, actives raise or lower the signal
Summary of the method: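 Using capillary electrophoresis as the read-out, labelled reporter cDNA fragments from transiently transfected HepG2 were sized and quantified. Exposure lasted 24 hours; activity in either direction was referenced to DMSO.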

[19] = biological target: Hypoxia-inducible factor 1-alpha (Homo sapiens) (UniProt Q16665); assay: ATG_HIF1a_CIS: Attagene CIS-FACTORIAL HepG2 Assay for human Hypoxia Inducible Factor 1 (HIF1A) (AID 2282951); conditions: HepG2 Attagene cis-factorial HIF1a reporter transcription; actives raise or lower the signal
Summary of the method: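 Cis-element reporter constructs were transiently transfected into HepG2 cells, which were treated for 24 h; reporter RNA was reverse-transcribed, amplified, labelled and resolved by capillary electrophoresis.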

[20] = ATG_GRE_CIS: Attagene CIS-FACTORIAL HepG2 Assay for human Glucocorticoid Response Elements (GRE) (AID 2282947); conditions: HepG2 GRE cis-reporter, Attagene multiplex mRNA; actives raise or lower the signal
Summary of the method: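 Cells (HepG2) bearing transfected cis-promoter reporter transcription units were treated with chemical for 24 hours. Reporter mRNA was measured via RT-PCR with capillary electrophoresis, and activity was fitted in both directions relative to DMSO.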

Measured: AC50

Hepatocyte nuclear factor 6 (Homo sapiens), sequence (Q9UBC0 whole entry, looked up): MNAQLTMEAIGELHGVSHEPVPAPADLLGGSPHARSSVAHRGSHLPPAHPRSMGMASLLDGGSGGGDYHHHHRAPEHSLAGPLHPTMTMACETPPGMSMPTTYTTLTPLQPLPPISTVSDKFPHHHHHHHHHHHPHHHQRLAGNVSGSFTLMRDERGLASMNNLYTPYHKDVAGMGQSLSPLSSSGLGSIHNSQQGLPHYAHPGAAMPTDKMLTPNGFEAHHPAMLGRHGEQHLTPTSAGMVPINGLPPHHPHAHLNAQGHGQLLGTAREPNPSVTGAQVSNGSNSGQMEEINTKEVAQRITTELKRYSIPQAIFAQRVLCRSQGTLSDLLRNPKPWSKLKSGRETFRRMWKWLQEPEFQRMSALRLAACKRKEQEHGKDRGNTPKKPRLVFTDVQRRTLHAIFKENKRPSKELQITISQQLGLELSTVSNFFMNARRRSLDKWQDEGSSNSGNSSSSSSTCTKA
Transcription factor Sp1 (Homo sapiens), sequence (P08047 whole entry, looked up): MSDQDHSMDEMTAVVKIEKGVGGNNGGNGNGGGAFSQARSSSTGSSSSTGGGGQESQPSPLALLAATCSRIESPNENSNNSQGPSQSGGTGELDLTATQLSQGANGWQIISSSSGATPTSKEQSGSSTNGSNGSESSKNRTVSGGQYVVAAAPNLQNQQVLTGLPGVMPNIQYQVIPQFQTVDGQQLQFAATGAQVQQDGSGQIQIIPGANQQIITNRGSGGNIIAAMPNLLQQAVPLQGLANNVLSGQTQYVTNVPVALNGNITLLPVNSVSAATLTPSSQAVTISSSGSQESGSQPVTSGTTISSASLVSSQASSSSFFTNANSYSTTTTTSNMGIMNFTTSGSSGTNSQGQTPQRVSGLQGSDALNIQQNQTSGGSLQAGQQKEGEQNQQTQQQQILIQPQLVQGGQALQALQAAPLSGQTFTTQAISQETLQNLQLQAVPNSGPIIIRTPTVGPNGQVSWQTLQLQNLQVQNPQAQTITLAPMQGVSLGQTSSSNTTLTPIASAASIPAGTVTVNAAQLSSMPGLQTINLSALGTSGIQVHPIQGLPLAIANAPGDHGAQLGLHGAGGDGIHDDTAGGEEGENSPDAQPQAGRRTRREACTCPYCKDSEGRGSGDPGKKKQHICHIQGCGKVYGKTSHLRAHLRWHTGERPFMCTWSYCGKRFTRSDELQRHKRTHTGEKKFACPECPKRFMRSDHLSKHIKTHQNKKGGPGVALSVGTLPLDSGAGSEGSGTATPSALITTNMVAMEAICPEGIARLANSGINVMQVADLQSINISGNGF
Bile acid receptor (Homo sapiens), sequence (Q96RI1 whole entry, looked up): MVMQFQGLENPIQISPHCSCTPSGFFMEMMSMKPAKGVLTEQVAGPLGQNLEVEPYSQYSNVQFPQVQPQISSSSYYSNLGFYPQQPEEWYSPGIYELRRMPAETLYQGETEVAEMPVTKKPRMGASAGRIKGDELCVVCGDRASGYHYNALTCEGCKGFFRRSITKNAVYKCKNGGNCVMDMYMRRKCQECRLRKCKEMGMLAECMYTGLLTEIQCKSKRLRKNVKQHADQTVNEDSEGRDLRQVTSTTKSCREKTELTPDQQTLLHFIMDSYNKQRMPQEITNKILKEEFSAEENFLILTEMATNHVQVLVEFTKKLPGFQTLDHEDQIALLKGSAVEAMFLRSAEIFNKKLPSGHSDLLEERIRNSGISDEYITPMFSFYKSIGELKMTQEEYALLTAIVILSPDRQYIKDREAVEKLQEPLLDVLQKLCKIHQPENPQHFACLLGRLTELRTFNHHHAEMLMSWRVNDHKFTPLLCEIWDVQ
Signal transducer and activator of transcription 3 (Homo sapiens), sequence (P40763 whole entry, looked up): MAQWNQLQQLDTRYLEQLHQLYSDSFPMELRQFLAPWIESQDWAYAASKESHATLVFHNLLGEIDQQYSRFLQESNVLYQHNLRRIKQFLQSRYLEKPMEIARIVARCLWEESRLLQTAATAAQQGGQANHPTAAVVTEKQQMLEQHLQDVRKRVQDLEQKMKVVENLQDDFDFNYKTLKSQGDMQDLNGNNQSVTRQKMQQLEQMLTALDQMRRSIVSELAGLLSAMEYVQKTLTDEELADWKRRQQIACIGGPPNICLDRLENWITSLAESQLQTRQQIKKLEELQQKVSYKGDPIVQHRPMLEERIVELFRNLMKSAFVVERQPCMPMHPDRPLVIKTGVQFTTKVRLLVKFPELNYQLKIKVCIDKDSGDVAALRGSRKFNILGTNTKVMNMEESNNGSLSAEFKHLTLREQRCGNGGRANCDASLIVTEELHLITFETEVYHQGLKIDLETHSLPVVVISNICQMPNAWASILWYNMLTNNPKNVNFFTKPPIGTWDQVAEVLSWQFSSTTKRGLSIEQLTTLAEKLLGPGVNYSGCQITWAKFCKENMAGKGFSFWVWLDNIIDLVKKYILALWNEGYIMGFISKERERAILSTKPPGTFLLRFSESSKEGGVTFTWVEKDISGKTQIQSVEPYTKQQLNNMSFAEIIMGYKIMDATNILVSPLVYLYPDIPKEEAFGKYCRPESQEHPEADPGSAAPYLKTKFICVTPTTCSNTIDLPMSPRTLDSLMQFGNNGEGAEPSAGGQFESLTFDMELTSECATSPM
Hypoxia-inducible factor 1-alpha (Homo sapiens), sequence (Q16665 whole entry, looked up): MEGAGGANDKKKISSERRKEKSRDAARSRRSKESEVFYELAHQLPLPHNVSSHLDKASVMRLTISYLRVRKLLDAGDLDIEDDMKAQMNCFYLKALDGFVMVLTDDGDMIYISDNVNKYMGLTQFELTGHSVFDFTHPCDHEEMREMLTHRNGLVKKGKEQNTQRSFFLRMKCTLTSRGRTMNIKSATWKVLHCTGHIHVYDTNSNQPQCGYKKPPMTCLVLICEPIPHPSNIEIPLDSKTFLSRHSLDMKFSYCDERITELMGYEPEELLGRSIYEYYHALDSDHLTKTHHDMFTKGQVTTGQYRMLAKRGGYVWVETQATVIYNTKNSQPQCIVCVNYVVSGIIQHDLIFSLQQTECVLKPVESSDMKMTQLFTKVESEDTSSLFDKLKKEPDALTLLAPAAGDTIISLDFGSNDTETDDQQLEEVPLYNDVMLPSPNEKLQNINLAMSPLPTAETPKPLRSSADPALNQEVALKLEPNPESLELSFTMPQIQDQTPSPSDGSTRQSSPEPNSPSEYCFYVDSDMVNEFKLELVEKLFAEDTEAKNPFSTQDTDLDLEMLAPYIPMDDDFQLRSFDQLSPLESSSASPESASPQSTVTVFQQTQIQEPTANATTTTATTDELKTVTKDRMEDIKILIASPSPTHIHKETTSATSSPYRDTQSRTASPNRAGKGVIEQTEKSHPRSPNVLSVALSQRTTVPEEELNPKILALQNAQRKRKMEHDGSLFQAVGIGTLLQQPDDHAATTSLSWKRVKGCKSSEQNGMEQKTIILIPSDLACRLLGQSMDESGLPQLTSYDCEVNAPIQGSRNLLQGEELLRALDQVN
Paired box protein Pax-6 (Homo sapiens), sequence (P26367 whole entry, looked up): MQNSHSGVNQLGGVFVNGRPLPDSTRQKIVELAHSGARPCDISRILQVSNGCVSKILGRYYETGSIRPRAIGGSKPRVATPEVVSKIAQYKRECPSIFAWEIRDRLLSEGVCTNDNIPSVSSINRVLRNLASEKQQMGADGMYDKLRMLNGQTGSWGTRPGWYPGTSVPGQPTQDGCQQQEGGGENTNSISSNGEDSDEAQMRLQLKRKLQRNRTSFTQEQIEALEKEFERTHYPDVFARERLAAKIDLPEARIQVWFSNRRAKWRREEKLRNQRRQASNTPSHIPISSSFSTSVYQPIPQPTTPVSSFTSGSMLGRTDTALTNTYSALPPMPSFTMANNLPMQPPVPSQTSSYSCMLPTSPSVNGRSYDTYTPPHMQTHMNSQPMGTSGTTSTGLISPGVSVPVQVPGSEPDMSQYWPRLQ
Heat shock factor protein 1 (Homo sapiens), sequence (Q00613 whole entry, looked up, the tested form may be a part): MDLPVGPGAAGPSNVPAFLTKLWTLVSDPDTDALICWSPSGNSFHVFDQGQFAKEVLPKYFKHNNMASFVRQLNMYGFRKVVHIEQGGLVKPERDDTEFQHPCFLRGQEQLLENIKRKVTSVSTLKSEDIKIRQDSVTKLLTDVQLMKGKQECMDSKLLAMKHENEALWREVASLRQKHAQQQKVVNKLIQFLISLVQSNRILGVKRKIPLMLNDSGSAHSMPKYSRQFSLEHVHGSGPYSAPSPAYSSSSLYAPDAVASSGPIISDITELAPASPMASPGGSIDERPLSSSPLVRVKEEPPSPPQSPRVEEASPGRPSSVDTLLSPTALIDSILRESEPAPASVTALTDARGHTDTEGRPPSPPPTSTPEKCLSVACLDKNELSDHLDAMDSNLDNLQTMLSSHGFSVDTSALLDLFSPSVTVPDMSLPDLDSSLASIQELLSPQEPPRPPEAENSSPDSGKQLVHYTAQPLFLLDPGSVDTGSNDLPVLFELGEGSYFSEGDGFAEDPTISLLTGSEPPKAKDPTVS

O=C(/C=C/C=C/c1ccc2c(c1)OCO2)N1CCCCC1
active: [1] 69.4 µM | [2] 89.5 µM | [6] 159 µM | [7] 96.1 µM | [10] 2.37 µM | [17] 66.9 µM
not listed: [19] | [20]
inactive: all other assays above

O=C(O)C(c1ccc(Cl)cc1)c1ccc(Cl)cc1
active: [19] 72.1 µM | [10] 62.7 µM
not listed: [6] | [11] | [18] | [20]
inactive: all other assays above

COc1ccc([C@@H]2CC(=O)c3c(O)cc(O[C@@H]4O[C@H](CO[C@@H]5O[C@@H](C)[C@H](O)[C@@H](O)[C@H]5O)[C@@H](O)[C@H](O)[C@H]4O)cc3O2)cc1OC
not listed: [5] | [6] | [11] | [20]
inactive: all other assays above

CC(=O)Oc1ccc(C(C)=O)cc1
not listed: [13] | [19] | [20]
inactive: all other assays above

CCc1nccnc1C
not listed: [3] | [6] | [8] | [14] | [20]
inactive: all other assays above

CC(=O)OCC(C)OC(C)=O (stereo unspecified)
not listed: [6] | [8] | [20]
inactive: all other assays above

CO[Si](OC)(OC)c1ccccc1
not listed: [1]
inactive: all other assays above

O=C(Nc1cccc(C(F)(F)F)c1)c1cc(Br)cc(Br)c1O
inactive: [3] | [4] | [5] | [10] | [11] | [16]
active: [1] 66.7 µM | [2] 100 µM | [6] 46.2 µM | [7] 85.8 µM | [8] 1.89 µM | [9] 78.9 µM | [12] 2.29 µM | [13] 79.3 µM | [14] 100 µM | [15] 21.5 µM | [17] 43.9 µM | [18] 128 µM

CCCCCCOC(=O)C(C)CC (stereo unspecified)
not listed: [3] | [13] | [19] | [20]
inactive: all other assays above

CCCCCCOc1cc(C)c(O)c(C)c1C
active: [7] 18.2 µM | [8] 11.1 µM | [10] 3.01 µM
not listed: [1]
inactive: all other assays above

C=C(C)C(=O)OCC(C)C
not listed: [3] | [8] | [20]
inactive: all other assays above

CCCCC(CC)COC(=O)c1ccccc1 (stereo unspecified)
active: [10] 27.6 µM
not listed: [1]
inactive: all other assays above

CCCCCCCCCCCCCCCC[N+](C)(C)CC
active: [7] 8.94 µM | [12] 8.95 µM | [18] 5.99 µM
not listed: [2] | [8] | [20]
inactive: all other assays above

CCOC(=O)NNc1nncc2ccccc12
not listed: [5] | [10] | [12] | [17] | [20]
inactive: all other assays above

Cc1cc(C)c(C)c(C)c1
not listed: [6] | [20]
inactive: all other assays above

C[Si](C)(CCCN)O[Si](C)(C)CCCN
active: [15] 54.5 µM
not listed: [1]
inactive: all other assays above
